The source of these data is PubChem BioAssay.

Active and inactive are the calls of the source. Unless noted, no rule for the calls is given here.

Experiment [1] relates to Wnt5a (protein binding on small-molecule microarray). The experiment is described as follows: small molecules binding Wnt5a protein – biophysical, small-molecule microarray, 635/667 nm fluorescence, primary screen (AID 1142).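 Also: fluorescence read at 667 nm with signal to noise per printed feature.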 Conditions: 635 nm fluorescence, higher = more signal.
Experiment [2] in a line: ATP-based viability of Huh7 replicon cells – cell-based, CellTiter-Glo luminescence, basal, 48 h, cytotoxicity control for HCV replication inhibitor project, primary screen (AID 1143).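 Also: Huh7 hepatoma cells carrying a hepatitis C replication reporter with no stimulus; test concentration not given here.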 The conditions noted are these: higher = more signal, called active from +8 up or from −8 down.
Experiment [3] in a line: Pseudomonas biofilm growth suppression – PAO1 strain, BacTiter-Glo luminescence, LB-PBS, primary screen (AID 1144). The conditions noted are these: P. aeruginosa PAO1 biofilm, 12 h, higher = more signal.
Experiment [4] can be described thus: basal CRE-LacZ reporter activity in PC12 – cell-based, unstimulated, primary screen (AID 1145). The conditions noted are these: no forskolin, luminescence, 4.5 h, higher = more signal, called active from +8 up or from −8 down.
The nature of experiment [5]: forskolin-driven CRE-LacZ activity in PC12 – cell-based, CRE-LacZ reporter, forskolin-stimulated, primary screen (AID 1146).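 Also: PC12 cells with 6xCRE LacZ reporter stimulated by forskolin 10 µM; beta-galactosidase reporter signal reflecting CREB driven transcription.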 The conditions noted are these: luminescence, 4.5 h, higher = more signal, called active from +8 up or from −8 down.
For experiment [6], the target named is Streptavidin (Streptomyces avidinii) (UniProt P22629). The experiment is described as follows: compounds binding control protein streptavidin – biophysical, small-molecule microarray, 635/667 nm fluorescence, artefact control for SMM compound annotation, primary screen (AID 1147).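 Also: signal reflects streptavidin binding to arrayed compounds as a control protein.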 Conditions: higher = more signal.
Streptavidin (Streptomyces avidinii), sequence (P22629 whole entry, looked up): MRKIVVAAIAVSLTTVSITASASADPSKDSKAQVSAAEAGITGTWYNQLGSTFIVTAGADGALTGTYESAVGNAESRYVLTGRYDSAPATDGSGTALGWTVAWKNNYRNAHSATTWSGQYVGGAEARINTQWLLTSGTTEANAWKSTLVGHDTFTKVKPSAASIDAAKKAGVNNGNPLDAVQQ
Experiment [7] in a line: probe aInhba binding on compound microarray – biochemical, small-molecule microarray, 635/667 nm fluorescence, primary screen (AID 1148).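 Also: score merges 667nm spot fluorescence with signal-to-noise for antibody binding to printed compounds.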 Conditions: higher = more signal.
In experiment [8] the target is Torsin-1A (Homo sapiens) (UniProt O14656). The experiment is described as follows: TOR1A wild-type binding on microarray – cell lysate, small-molecule microarray, lysate, 635/667 nm, primary screen (AID 1149). Conditions: COS7 hTOR1A-WT lysate, 635 nm fluorescence, higher = more signal.
Torsin-1A (Homo sapiens), sequence (O14656 whole entry, looked up): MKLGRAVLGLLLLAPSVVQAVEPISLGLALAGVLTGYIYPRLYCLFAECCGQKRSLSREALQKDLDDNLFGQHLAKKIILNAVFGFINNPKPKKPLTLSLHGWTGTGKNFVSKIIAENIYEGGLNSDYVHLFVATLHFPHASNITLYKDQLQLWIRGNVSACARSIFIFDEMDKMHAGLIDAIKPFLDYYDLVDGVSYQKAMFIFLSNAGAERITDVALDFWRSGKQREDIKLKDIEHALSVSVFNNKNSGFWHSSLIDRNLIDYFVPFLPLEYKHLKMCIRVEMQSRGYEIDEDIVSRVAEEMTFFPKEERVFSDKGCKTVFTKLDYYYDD
For experiment [9] the target is unchanged. The experiment is described as follows: torsin A mutant lysate binding on microarrays – cell lysate, small-molecule microarray, COS7 lysate, 635/667 nm fluorescence, primary screen (AID 1150).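 Also: score pools 667 nm emission and signal to noise measuring lysate protein binding.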 The conditions noted are these: COS7 hTOR1A mutant lysate, 635 nm fluorescence, higher = more signal.
Experiment [10] has as its system Sonic hedgehog protein (Shh). The experiment is described as follows: Sonic hedgehog microarray binding compounds – biochemical, small-molecule microarray, 635/667 nm fluorescence, primary screen (AID 1151).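 Also: Shh protein binding to compounds spotted on small-molecule microarray slides; score combines spot fluorescence intensity with signal-to-noise across triplicate slides.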 Conditions: 635 nm fluorescence, higher = more signal.
Experiment [11] in a line: optical density shifts of acrAB sulA E. coli – strain DRC41, OD650, 48 h, E. coli filamentation inducer project, primary screen (AID 1152).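 Also: E. coli MC1000 strain DRC41 lacking acrAB efflux pump and sulA.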 The conditions noted are these: higher = more signal, called active from +8 up or from −8 down.
Experiment [12] can be described thus: probe aLefty1 binding on compound microarray – biochemical, small-molecule microarray, 635/667 nm fluorescence, primary screen (AID 1153).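 Also: score merges spot fluorescence with signal-to-noise ratio from the scanned slide images.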 The conditions noted are these: higher = more signal.
Experiment [13] can be described thus: plasmodial surface anion channel blockers, osmotic lysis – cell-based, P. falciparum Indochina, OD700, 1 h, primary screen (AID 1154). The conditions noted are these: P. falciparum Indochina infected RBC osmotic lysis, higher = more signal, called active from +8 up or from −8 down.
Experiment [14] is described as follows: plasmodial surface anion channel blockers, osmotic lysis – cell-based, P. falciparum Indochina, OD700, 2 h, primary screen (AID 1155).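 Also: lysis reports solute entry through the parasite surface anion channel PSAC.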 Conditions: P. falciparum Indochina infected erythrocytes, higher = more signal, called active from +8 up or from −8 down.
Experiment [15] in a line: changes in parasitized red cell lysis, either direction – P. falciparum Indochina, OD700, 3 h, PSAC antagonist project, primary screen (AID 1156). Conditions: P. falciparum-infected erythrocytes, osmotic lysis, higher = more signal, called active from +8 up or from −8 down.
A short description of experiment [16]: plasmodial surface anion channel blockers, osmotic lysis – cell-based, P. falciparum Indochina, OD700, 18 h, primary screen (AID 1157). The conditions noted are these: P. falciparum Indochina infected erythrocytes, osmotic lysis OD700, 18 h; higher = more signal, called active from +8 up or from −8 down.
The nature of experiment [17]: S6 kinase pathway phospho-S6 level changes – cell-based, A549, cytoblot, luminescence, serum-stimulated, primary screen (AID 1158).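 Also: serum-stimulated A549 lung adenocarcinoma cells; signal is phosphorylated S6 detected by cytoblot immunostaining with HRP secondary.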 The conditions noted are these: 5 h, higher = more signal.
The target of experiment [18] is NADPH oxidase 2 (Homo sapiens) (UniProt P04839). The experiment is described as follows: compounds shifting NOX2 Amplex Red fluorescence – cell-based, HEK293-NOX2, PMA-stimulated, NOX inhibitor project, primary screen (AID 1159). Also: test concentration not given here. The conditions noted are these: 45 min, higher = more signal, called active from +8 up or from −8 down.
NADPH oxidase 2 (Homo sapiens), sequence (P04839 whole entry, looked up): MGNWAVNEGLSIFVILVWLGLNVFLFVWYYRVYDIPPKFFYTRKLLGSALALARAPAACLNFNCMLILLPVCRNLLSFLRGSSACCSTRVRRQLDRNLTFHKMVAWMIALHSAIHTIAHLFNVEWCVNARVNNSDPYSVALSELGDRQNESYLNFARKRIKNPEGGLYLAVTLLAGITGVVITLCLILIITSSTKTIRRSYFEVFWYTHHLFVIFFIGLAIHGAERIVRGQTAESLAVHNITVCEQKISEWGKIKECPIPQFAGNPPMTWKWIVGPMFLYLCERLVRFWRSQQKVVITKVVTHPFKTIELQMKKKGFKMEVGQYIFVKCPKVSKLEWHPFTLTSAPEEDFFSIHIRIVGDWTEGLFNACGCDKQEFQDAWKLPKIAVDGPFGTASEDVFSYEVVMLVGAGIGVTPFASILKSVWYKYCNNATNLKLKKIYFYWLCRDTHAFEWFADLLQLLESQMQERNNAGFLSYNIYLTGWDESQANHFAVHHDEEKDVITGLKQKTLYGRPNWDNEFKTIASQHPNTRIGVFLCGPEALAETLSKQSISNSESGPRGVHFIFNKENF
Experiment [19] addresses NADPH oxidase 4 (Homo sapiens) (UniProt Q9NPH5). The experiment is described as follows: compounds shifting NOX4 Amplex Red fluorescence – cell-based, HEK293-NOX4, tetracycline-induced, NOX inhibitor project, primary screen (AID 1160). Conditions: HEK293-NOX4, Amplex Red H2O2 fluorescence, 45 min; higher = more signal, called active from +8 up or from −8 down.
In experiment [20] the target is NADPH oxidase 5 (Homo sapiens) (UniProt Q96PH1). The experiment is described as follows: compounds shifting NOX5 Amplex Red fluorescence – cell-based, HEK293-NOX5, NOX inhibitor project, primary screen (AID 1161). The conditions noted are these: HEK293-NOX5, ionomycin, 45 min, higher = more signal.
NADPH oxidase 5 (Homo sapiens), sequence (Q96PH1 whole entry, looked up): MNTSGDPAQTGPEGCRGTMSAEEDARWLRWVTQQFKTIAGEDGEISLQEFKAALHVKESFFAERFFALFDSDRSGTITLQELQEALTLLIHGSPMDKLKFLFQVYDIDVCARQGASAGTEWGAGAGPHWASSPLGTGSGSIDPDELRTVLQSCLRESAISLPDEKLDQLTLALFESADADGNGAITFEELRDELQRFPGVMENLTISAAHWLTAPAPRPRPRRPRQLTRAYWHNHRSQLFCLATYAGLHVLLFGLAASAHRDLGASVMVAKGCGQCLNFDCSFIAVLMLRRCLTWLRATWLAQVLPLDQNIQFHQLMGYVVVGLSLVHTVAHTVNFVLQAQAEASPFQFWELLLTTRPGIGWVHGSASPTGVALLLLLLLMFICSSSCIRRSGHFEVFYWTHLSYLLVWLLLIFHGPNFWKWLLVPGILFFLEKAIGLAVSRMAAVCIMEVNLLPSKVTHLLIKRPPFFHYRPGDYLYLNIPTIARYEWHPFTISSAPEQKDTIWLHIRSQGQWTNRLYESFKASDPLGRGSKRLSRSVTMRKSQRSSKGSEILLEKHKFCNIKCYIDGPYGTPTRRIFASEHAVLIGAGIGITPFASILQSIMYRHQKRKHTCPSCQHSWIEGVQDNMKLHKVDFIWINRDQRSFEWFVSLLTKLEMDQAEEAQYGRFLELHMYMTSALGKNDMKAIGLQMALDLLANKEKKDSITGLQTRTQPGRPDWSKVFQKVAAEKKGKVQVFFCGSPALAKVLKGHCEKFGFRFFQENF

NADPH oxidase 4 (Homo sapiens), sequence (Q9NPH5 whole entry, looked up): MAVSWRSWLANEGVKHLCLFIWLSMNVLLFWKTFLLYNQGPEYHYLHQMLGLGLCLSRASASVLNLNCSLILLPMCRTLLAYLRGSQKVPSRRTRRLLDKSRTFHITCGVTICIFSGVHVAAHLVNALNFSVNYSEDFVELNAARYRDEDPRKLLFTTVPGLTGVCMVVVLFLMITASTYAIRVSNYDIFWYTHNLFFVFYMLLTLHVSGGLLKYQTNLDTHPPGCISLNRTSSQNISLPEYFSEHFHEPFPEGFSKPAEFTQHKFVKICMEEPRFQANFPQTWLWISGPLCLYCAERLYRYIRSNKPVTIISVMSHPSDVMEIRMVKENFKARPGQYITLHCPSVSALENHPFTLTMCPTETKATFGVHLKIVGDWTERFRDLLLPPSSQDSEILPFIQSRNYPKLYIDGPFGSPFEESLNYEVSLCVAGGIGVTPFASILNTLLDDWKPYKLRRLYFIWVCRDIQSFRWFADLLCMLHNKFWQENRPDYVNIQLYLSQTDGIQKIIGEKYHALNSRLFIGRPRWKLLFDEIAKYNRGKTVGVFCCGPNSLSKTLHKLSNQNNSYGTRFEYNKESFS

Consider `COc1ccc(-c2nc3c(c4c2C[C@H](C)OC4)CN(CCC(C)C)CC3)cc1`, for which the composite z-score in experiment [1] was -0.0798; in experiment [6] it was 0.141; in experiment [7] it was -0.0791; in experiment [8] it was -0.253; in [9], 0.0824; in [10] it was 1.32. The compound also registered a composite z-score in experiment [12] of 0.0687. For the same compound, the z-score in experiment [2] is -0.333 (inactive); in experiment [3], -1.22 (inactive); in [4], 7.06 (inactive); in [5] it was -1.11 (inactive); in [11] it was 0.498 (inactive); in experiment [13], 1.78 (inactive). Besides, the z-score in experiment [14] was 0.673 (inactive); in experiment [15], 0.511 (inactive); in experiment [16], 0.123 (inactive); in [17], -0.0895; in [18], -0.112 (inactive); in experiment [19], 0.239 (inactive). For the same compound, in experiment [20], the z-score stood at 0.684.
On to `C=COC[C@H]1CN2[C@@H](CC[C@@H](C)[C@@H]2c2ccc(Br)cc2)C(=O)O1`, for which the composite z-score in experiment [1] is 0.52; in experiment [6], -0.0488; in [7], 0.027; in experiment [8], 0.594; in experiment [9] it was 0.0658; in [10] it was 1.2. This compound also showed a composite z-score in experiment [12] of 0.0402. The z-score was -0.443 (inactive) in experiment [2]; -1.13 (inactive) in experiment [3]; 1.59 (inactive) in experiment [4]; -0.212 (inactive) in experiment [5]; -1.63 (inactive) in experiment [11]; -0.591 (inactive) in [13]. The z-score in [14] is -2.06 (inactive); in experiment [15] it was -0.655 (inactive); in [16], -1.99 (inactive); in [17], 1.54; in [18] it was -0.427 (inactive); in experiment [19] it was 0.102 (inactive). Besides, the z-score in [20] worked out at 0.574.
Take `CO[C@H]([C@@H](C)[C@H](OC)c1ccccc1)[C@H](C)[C@@H](OC)[C@H](C)C(C)=O`: the composite z-score is -0.183 in [1]; -0.554 in experiment [6]; 0.809 in [7]; -0.225 in experiment [8]; -0.327 in experiment [9]; 0.497 in [10]. In addition, the composite z-score in [12] is -0.288. The z-score in experiment [2] was 0.0807 (inactive); in experiment [3] it was 0.185 (inactive); in [4], -0.98 (inactive); in experiment [5] it was -0.358 (inactive); in [11], -0.558 (inactive); in experiment [13] it was 0.815 (inactive). The z-score was 0.196 (inactive) in [14]; -0.181 (inactive) in [15]; 0.269 (inactive) in experiment [16]; -0.2 in experiment [17]; -0.0369 (inactive) in experiment [18]; 0.0305 (inactive) in experiment [19]. In addition, the z-score in [20] worked out at 0.447.
Regarding `O=C1[C@H]2[C@H]3[C@H](O)[C@H](O)CC(=NO[C@@H]4O[C@H](CO)[C@@H](O)[C@H](O)[C@H]4O)[C@@H]3CC[C@H]2C(=O)N1c1ccc(F)cc1F`, the composite z-score in experiment [1] was 0.166; in experiment [6], 0.38; in [7], -0.0719; in [8] it was 0.851; in experiment [9], 1.1; in [10] it was 0.51. In addition, the composite z-score in experiment [12] is -0.0145. The z-score in experiment [2] was 0.115 (inactive); in experiment [3], 0.593 (inactive); in [4], 0.0711 (inactive); in [5], 0.767 (inactive); in [11], 0.178 (inactive); in [13], -0.219 (inactive). The z-score in experiment [14] was 0.363 (inactive); in experiment [15], -0.444 (inactive); in experiment [16], 0.205 (inactive); in [17], -0.709; in experiment [18], 0.455 (inactive); in experiment [19] it was 0.199 (inactive). The z-score in experiment [20] is -0.606.
For `COc1ccc(O[C@H]2C=C[C@@H](c3ccccc3)O[C@@H]2CON=C[C@@H](C)[C@H](OCc2ccccc2)C(C)C)cc1`, the composite z-score was -0.426 in [1]; -0.567 in experiment [6]; -0.21 in [7]; -1.53 in experiment [8]; -0.91 in [9]; -0.071 in [10]. This compound also had a composite z-score in [12] of -0.246. Besides, the z-score is -0.149 (inactive) in [2]; 0.531 (inactive) in experiment [3]; -0.971 (inactive) in [4]; 0.367 (inactive) in [5]; 0.302 (inactive) in [11]; 2.08 (inactive) in experiment [13]. Further, the z-score in experiment [14] is 0.98 (inactive); in [15], 0.422 (inactive); in experiment [16], 0.319 (inactive); in experiment [17], 0.831; in experiment [18], -0.734 (inactive); in experiment [19], 0.877 (inactive). Further, the z-score in experiment [20] was -0.165.
On to `CN1C(=O)C2C=CC(C(O)c3ccc(I)cc3)N(NC(=O)OC(C)(C)C)C2C1=O` (stereo not given), for which the composite z-score in [1] is 0.0527; in experiment [6] it was 0.323; in [7], 0.274; in experiment [8] it was -0.042; in experiment [9], 0.447; in experiment [10], -0.436. Besides, in experiment [12], the composite z-score is 0.317. Besides, the z-score was 0.6 (inactive) in [2]; 0.155 (inactive) in experiment [3]; -0.515 (inactive) in experiment [4]; 0.699 (inactive) in [5]; -1.55 (inactive) in experiment [11]; 0.365 (inactive) in experiment [13]. In addition, the z-score was 0.214 (inactive) in [14]; -0.43 (inactive) in experiment [15]; 1 (inactive) in [16]; -1.09 in experiment [17]; -1.01 (inactive) in [18]; -0.982 (inactive) in [19]. Besides, the z-score in [20] was -0.411.
As to `CCOC(=O)[C@H](Cc1ccccc1)NC(=O)CCC1CC(OC(=O)NCc2ccc3c(c2)OCO3)CC2(CCCC(COC(=O)NCC(c3ccccc3)c3ccccc3)O2)O1` (stereo not given in full), the composite z-score in experiment [1] was -0.169; in experiment [6] it was 0.0072; in experiment [7] it was 0.0155; in [8], 0.545; in experiment [9] it was 0.401; in experiment [10], 1.48. In experiment [12], this compound yielded a composite z-score of -0.0046. The z-score in [2] is -0.9 (inactive); in experiment [3], -1.34 (inactive); in [4], -0.255 (inactive); in experiment [5], 0.0668 (inactive); in experiment [11] it was 1.13 (inactive); in experiment [13] it was 13.8 (active). For the same compound, the z-score is 4.29 (inactive) in [14]; 0.394 (inactive) in experiment [15]; 1.3 (inactive) in experiment [16]; 0.0394 in experiment [17]; -0.742 (inactive) in experiment [18]; 0.406 (inactive) in experiment [19]. The z-score in experiment [20] was 0.491.
Consider `C[C@H]1Cc2c(-c3ccccc3)nc3c(c2CO1)CN(CCOc1ccccc1)CC3`, for which the composite z-score in [1] is 0.379; in [6], 0.277; in experiment [7], -0.0313; in experiment [8] it was 0.132; in [9], 0.565; in experiment [10], 1.17. In addition, the composite z-score in experiment [12] was -0.199. For the same compound, the z-score in experiment [2] was -0.239 (inactive); in [3] it was -0.888 (inactive); in experiment [4], 2.92 (inactive); in [5], -1.46 (inactive); in experiment [11], 0.503 (inactive); in experiment [13], 1.65 (inactive). The z-score was 0.407 (inactive) in [14]; 0.301 (inactive) in [15]; 0.0748 (inactive) in experiment [16]; 0.426 in experiment [17]; 0.17 (inactive) in experiment [18]; -0.0187 (inactive) in experiment [19]. The z-score in experiment [20] was -0.605.
